TbPYK inhibitor – inhibitors of Trypanosoma brucei pyruvate kinase | Potency, µM (doses to about 76.8 µM), without a hit: top-dose activity, negative = inhibition, hits mostly inhibitors | Q57TT1 | actives 0.12% (n = 410,000) | TbPYK enzyme, Kinase-Glo Plus ATP luminescence, 45 min; note: % is set by controls: 0 for no effect and ±100 for the full control effect; nearly all actives have a fitted effect of over 50% in size
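Quantitative HTS: titrated library compounds versus trypanosomal pyruvate kinase in TEA buffer (pH 7.2) containing KCl, MgCl2, BSA and Tween-20. Reactions were initiated with ADP, 130 uM final. Kinase-Glo Plus luminescence was read after 45 min at RT.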
FBPA Giardia inh – Giardia lamblia aldolase inhibition. A8B2U2. purified Giardia FBPA. Potency, µM (doses to about 59.6 µM), inactives show at the highest dose activity, negative = inhibition, actives largely listed as inhibitors. actives 0.71% (n = 290,000). AID 2451; note: % is set by controls: 0 for no effect and ±100 for the full control effect; nearly all actives have a fitted effect of over 55% in size
Target sequence (A8B2U2 whole entry, looked up): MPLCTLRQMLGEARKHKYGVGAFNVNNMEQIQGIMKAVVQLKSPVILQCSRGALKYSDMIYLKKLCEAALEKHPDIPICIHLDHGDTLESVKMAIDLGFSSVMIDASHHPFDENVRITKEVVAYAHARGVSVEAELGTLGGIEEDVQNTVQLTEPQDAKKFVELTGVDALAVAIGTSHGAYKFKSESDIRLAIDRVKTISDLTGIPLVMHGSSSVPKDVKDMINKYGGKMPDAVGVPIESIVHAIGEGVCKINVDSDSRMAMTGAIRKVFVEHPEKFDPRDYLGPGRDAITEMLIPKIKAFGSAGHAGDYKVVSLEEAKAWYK
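40 nM FBPA preincubated 10 min at RT with compound (up to 57.5 uM final), then substrate plus GAPDH/TPI/NAD/arsenate coupling and diaphorase/resazurin added. Fluorescence read after 20 min at RT, 525/598 nm.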
RE007 growth inh – less growth of the S. pombe RE007 Vpr strain. AID 651644. actives 0.21% (n = 360,000). S. pombe RE007 Vpr strain, BacTiter-Glo ATP luminescence, 24 h. Potency, µM (titrated, usually from 92.2 µM), for inactives: top-dose activity change, negative = less growth, hits mostly inhibitors; active = well fitted falling curve with a large enough effect; inconclusive = small, poorly fitted or top-dose-only effect; inactive = no such curve, though single readings can be large or run the other way; note: % is set by controls: 0 for no effect and ±100 for the full control effect; nearly all actives have a fitted effect of over 50% in size
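Fission yeast RE007 carrying one integrated HIV-1 vpr copy, seeded at OD 0.01 in PMG+AL medium with 23 nL pinned compound. Grown 24 h at 30 degrees; viability read by BacTiter-Glo luminescence after 5 min.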
LmPK inh – blocks Leishmania mexicana pyruvate kinase activity. purified LmPK, Kinase-Glo ATP luminescence, 1 h. AID 1721. Q27686. actives 0.37% (n = 290,000). Potency, µM (doses to about 57.5 µM), for inactives: at the top dose activity change, negative = inhibition, hits mostly inhibitors; note: % is set by controls: 0 for no effect and ±100 for the full control effect
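qHTS format; LmPK 0.1 nM; substrates PEP 0.5 mM and ADP 0.1 mM. One-hour room-temperature incubation, then coupled luciferase luminescence; 0.5 nM enzyme wells mark activation.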
NS1 function inh – inhibitors of influenza NS1 protein function. actives 0.4% (n = 270,000). Potency, µM (highest dose often 46.1 µM), for inactives: at the top dose activity, positive = more growth; calls by dose curve; note: actives are rising curves; nearly all actives have a fitted effect of over 50% in size
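Recovery from NS1-induced slow growth read by OD600 in budding yeast switched to galactose assay medium (pH 6.0, -URA) at 1:100 dilution. Compound 23 nl per well; the matching strain lacking NS1 serves as control.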
Sm TGR block – S. mansoni TGR enzyme inhibition; AID 485364; Q962Y6; actives 3% (n = 360,000); Potency, µM (series often up to 114 µM), for the others: top-dose activity change, negative = inhibition, most hits filed as inhibitors; purified TGR, DTNB reduction, TNB absorbance 405 nm; note: % is set by controls: 0 for no effect and ±100 for the full control effect; nearly all actives have a fitted effect of over 60% in size
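Kinetic colorimetric format: TGR-catalysed, NADPH-driven DTNB reduction monitored via TNB absorbance. Enzyme dispensed at 20 nM; compound exposure 15 min at room temperature before reaction start.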
Numbers without * were called inactive; ? = inconclusive; . = no result given; [ ] = another dose, or the depositor's remark. The list is not random: actives were taken first. Their share in the collection is about 3.5%. Unless noted, calls come from the whole dose curve; as a rule, active = well fitted curve in the direction sought with a large enough effect; inconclusive = small, poorly fitted or top-dose-only effect, or another doubt; inactive = no such curve, though single readings can be large; an effect the other way counts as inactive or inconclusive. Potency is the fitted concentration of half-maximal effect.

SMILES	TbPYK inhibitor	FBPA Giardia inh	RE007 growth inh	LmPK inh	NS1 function inh	Sm TGR block
CN1CCN(C(=O)C2=C[C@@H](c3ccccc3)C[C@@H](OCCCCO)O2)CC1	1%	-8%	-7%	2%	0%	40µM*
Cc1nc(NC(=O)CN2CCOCC2)sc1C(=O)N(C)C	-6%	?	3%	-1%	-10%	1%
CCOC(=O)c1c(C)oc2c1cc(NS(=O)(=O)c1ccc(C(=O)O)cc1)c1ccccc12	-11%	?	-7%	-3%	3%	28µM*
C/C=C/COC(=O)c1[nH]c2c(c1C)C(=O)CC(c1ccco1)C2 (stereo not given)	-9%	-3%	2%	-3%	-1%	50µM*
COc1ccc(S(=O)(=O)NCC2CCCN(Cc3ccc(C)o3)C2)cc1 (stereo not given)	0%	3%	2%	4%	5%	35µM*
CCOC(=O)c1c(C)n(-c2ccccc2)c2ccc(OC(=O)c3ccc(OCC)c(OCC)c3)cc12	1%	.	.	.	.	7%
CC(=O)n1cc(N(C(=O)CCl)c2ccc([N+](=O)[O-])cc2)c2ccccc21	-3%	-13%	-16%	4%	-6%	0.71µM*
Nc1ccn([C@@H]2O[C@H](CO)[C@@H](O)C2(F)F)c(=O)n1	0%[157 µM]	.	.	.	.	.
COc1ccc(C(c2c(O)cc(C)n(Cc3ccco3)c2=O)N2CCN(c3ccccc3)CC2)cc1 (stereo not given)	-10%	.	.	.	.	3.2µM*
COc1ccc(NC(=O)c2c(NCc3ccc(N(C)C)cc3)sc3c2CCC3)cc1	?	.	.	.	.	32µM*
Cc1ccc(/C=C2/NC(=O)N(Cc3ccccc3)C2=O)o1	?	?	45µM*	-4%	-53%	22µM*
CCOc1ccc(C2C3=C(CCCC3=O)Nc3ccc4ncccc4c32)cc1 (stereo not given)	1%	3%	4%	2%	2%	18µM*
Cc1ccc(CN2CCN(Cc3ccc4cc(F)ccc4n3)CC2CCO)o1 (stereo not given)	-3%	-12%	0%	-1%	0%	18µM*
CC1CC2(CCCC2)Nc2ccc(F)cc21 (stereo not given)	3%	?	7%	0%	7%	40µM*
COc1ccccc1CNc1ncnc2onc(-c3ccc(F)cc3)c12	-1%	.	.	.	.	3%
Cc1ccc(C)c2sc(N3CCN(C(=O)c4ccco4)CC3)nc12	-1%	.	.	.	.	56µM*
Cc1ccc(N(C)C(=O)c2sc3nc4n(c(=O)c3c2C)CCCC4)cc1C	-4%	.	.	.	.	-15%
O=C(COC(=O)C1CCCCC1C(=O)N1CCc2ccccc21)NCc1ccco1 (stereo not given)	5%	-6%	0%	-4%	2%	25µM*
c1ccc(OCCSc2nnc3sc4ccccc4n23)cc1	-9%	18µM*	-5%	-24%	-50%	11%
Cc1ccc(-c2nc3ccccc3n2C)o1	?	-5%	40µM*	14µM*	-120%	16µM*
CC(Sc1nnc(C2CC2)n1-c1ccccc1)C(=O)N1CCCC1 (stereo not given)	-19%	.	-9%	.	.	32µM*
COc1ccc(-c2nc3cnc(N4CCN(C)CC4)nc3n(-c3ccc(OC)cc3)c2=O)cc1	.	-22%	.	.	.	.
CN1CC(C(=O)c2ccccc2)C(c2ccccc2)C1 (stereo not given)	-3%	3%	0%	2%	3%	-33%
CCN=C1SC(C(=O)Nc2cccc(C)c2)CC(=O)N1CC (stereo not given)	0%	2%	-4%	1%	3%	-20%
COc1ccc(-c2nc(SCC(=O)NCc3ccccc3Cl)n[nH]2)cc1	-13%	.	.	.	.	-4%
SMILES	TbPYK inhibitor	FBPA Giardia inh	RE007 growth inh	LmPK inh	NS1 function inh	Sm TGR block
COC(=O)c1ccc(N2C(=O)CC(N(C)CCc3ccc(OC)c(OC)c3)C2=O)cc1 (stereo not given)	-16%	1%	7.9µM*	0%	-251%	22µM*
Cc1cc(-c2ccc(S(=O)(=O)Nc3ccccc3F)s2)on1	-2%[15.4 µM]	.	.	.	.	1%
CC(=O)c1ccc(-n2c(CCC(=O)O)ccc2-c2ccc(C)cc2)cc1	-4%	19%	7%	-1%	0%	18µM*
Cn1c(=NC(=O)CCl)sc2ccccc21	2%	.	?	-5%	-55%	25µM*
O=C(/C=C/c1ccccc1)c1ccc2c(c1)OCO2	2%	-3%	?	?	-38%	?
O=C(CSc1nnc(C2CC2)n1Cc1ccco1)NCC(F)(F)F	0%	9%	-14%	6%	.	35µM*
O=C(Nc1ccc(C(=O)OCc2cc(=O)n3c4c(sc3n2)CCCC4)cc1)c1ccc(Cl)cc1	-14%	.	.	.	.	5%
COC(=O)CSc1nnc([C@H](Cc2ccccc2)NC(=O)OC(C)(C)C)o1	-8%	-3%	-18%	2%	0%	0%
O=C(N/N=C/c1ccc(N2CCCCC2)o1)C(O)(c1ccccc1)c1ccccc1	.	-26%	.	-1%	26%	22µM*
O=[N+]([O-])c1ccc(C2Oc3ccccc3C3CC(c4ccccc4)=NN32)s1 (stereo not given)	.	-26%	.	-2%	-31%	40µM*
COc1ccc(C(CC(=O)NCc2ccccc2Cl)N2Cc3ccccc3C2=O)cc1OC (stereo not given)	-1%	.	.	.	.	-1%
N#CC1=C(N)OC2=C(CCC/C2=C/c2ccoc2)C1c1ccoc1 (stereo not given)	.	-5%	.	7%	-33%	18µM*
CCOc1ccc2c(c1)[C@@H]1C=CC[C@@H]1[C@H](c1ccccc1Cl)N2	-5%	.	.	.	.	-7%
O=C(CSc1ccccc1)NC1CC1	-1%	.	1%	.	.	.
CCSc1nnc(NC(=O)C(C(F)(F)F)C(F)(F)F)s1	2%	1%	1%	1%	-3%	40µM*
Cc1cc(CNC(=O)CC2C(=O)NCCN2Cc2ccccc2C(F)(F)F)on1 (stereo not given)	-1%	-23%	4%	16%	3%	35µM*
C=C1/C(=C/C=C2\CCCC3(C)[C@@H]([C@H](C)/C=C/C=C/C(O)(CC)CC)CC[C@@H]23)C[C@@H](O)C[C@@H]1O (stereo not given in full)	-1%	.	.	.	.	.
O=C(NC1CCCCC1)c1ccc(CS(=O)Cc2ccc(Cl)cc2)o1 (stereo not given)	5%	.	29%	7%	-4%	45µM*
CC(=O)Nc1ccc(N(C(=O)c2cnccn2)C(C(=O)NC2CCCCC2)c2ccc(O)cc2)cc1 (stereo not given)	-3%	-3%	-2%	4%	-14%	16µM*
Cc1ccc(S(=O)(=O)c2ccc([N+](=O)[O-])cn2)cc1	-2%	-27%	?	2%	-94%	0.1µM*
CCCCCOC(=O)c1ccc(Nc2nc(C(=O)OCC)nc3ccccc23)cc1	5%	.	.	.	.	-1%

Assay outcomes: PubChem BioAssay, National Center for Advancing Translational Sciences (NCATS)
